Fluor 339 460 = intrinsic fluorescence of library compounds, ex339/em460 – biochemical, MLSMR library, data from DPM-DC assay, artefact control, profiling panel; compound autofluorescence, ex339/em460 nm, NADH buffer; active compounds read high; 1 = no-compound wells, NADH background; fluorescence fold increase at 10 µM; 65,000 tested, 5.5% active;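 active = at 10 µM, mean starting fluorescence two-fold or more over control wells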;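 note: signal is the first read of a kinetic run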
NADH enzymes = blocks coupling enzymes of NAD/NADH assays | IC50, µM (titrated, usually from 10 µM) | coupled PK/LDH NADH assays, four targets | 65,000 tested, 0.02% active;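 active = single-dose screening hits from any of four coupled enzyme assays that gave an IC50 when retested across doses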;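 note: the DPM-DC format reads NADH fluorescence rather than 340 nm absorbance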
Spn DPM-DC inh = blocks S. pneumoniae diphosphomevalonate decarboxylase; purified DPM-DC, PK/LDH coupled NADH fluorescence; calls only at 10 µM; 65,000 tested, 0.49% active; AID 556;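 active = the 320 compounds with the highest percent inhibition in the single-dose primary screen, excluding strongly autofluorescent ones, cut at about 32% in these data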;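 note: kinetic rate of NADH fluorescence loss reporting ADP formed by the decarboxylase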
Spn MK inh = blocks S. pneumoniae mevalonate kinase; purified MK, PK/LDH-coupled NADH absorbance 340 nm; inhibition, % at 10 µM; 65,000 tested, 0.48% active; AID 555;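 active = ranked among the strongest by inhibition in the single 10 µM screen, a fixed top-ranked set picked for dose follow-up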
Spn PMK inh = S. pneumoniae PMK inhibition. inhibition, % at 10 µM. purified PMK, PK/LDH-coupled NADH absorbance 340 nm. 65,000 tested, 0.49% active;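 active = top-ranked compounds by inhibition in the single 10 µM screen, taking a fixed number of the strongest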
A340 absorber = absorbance at 340 nm; compound absorbance at 340 nm, fold over control; fold change at 10 µM; 65,000 tested, under 10 active; AID 708;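 active = at 10 µM dose, initial 340 nm absorbance at least 2 fold that of control wells; inactive = change under 2 fold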;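 note: initial absorbance extrapolated from kinetic A340 decline of NADH oxidation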
Numbers stand for hits; - = inactive; . = no result given; + = active, no number; [ ] = dose if it differs, or a comment. Hits are enriched below; roughly 6.8% of the tested compounds scored in any of these assays.

SMILES	Fluor 339 460	NADH enzymes	Spn DPM-DC inh	Spn MK inh	Spn PMK inh	A340 absorber
O=C(c1cc2c(ccc3ccccc32)oc1=O)N1CCN(CCO)CC1	2.1	-	.	-	-	-
CC(C)(C)c1cc(C(=O)N2CCN(c3ncccn3)CC2)ccn1	-	-	-	-	-	-
Cc1nc2nc(C)c(CCC(=O)N3CCOCC3)c(C)n2n1	-	-	+	-	-	-
CN(C)C(=O)Nc1cnc2ccccc2c1	-	-	+	-	-	-
CCCNC(=O)N1CCN(c2ncccn2)CC1	-	-	-	-	-	-
NC(=O)c1ccsc1NC(=O)C1CCCCC1	-	-	-	-	-	-
Cn1c(=O)c2[nH]c(CNCc3ccccc3Cl)nc2n(C)c1=O	-	-	-	-	-	-
COc1ccc(C2C=C(c3ccc(Cl)cc3)Nc3nc(NC(C)=O)nn32)cc1 (configuration not stated)	2.3	-	.	-	-	-
O=C(COc1ccccc1)Nc1nnc(-c2ccccc2)o1	-	-	-	-	-	-
COc1cccc(CNC(=O)CCS(=O)(=O)c2cccc3nonc23)c1	-	-	-	-	-	-
COc1cc(OC)c(-c2nn3c(-c4cccnc4)nnc3s2)cc1OC	3.9	-	.	-	-	-
CC(C)c1nnc(NC(=O)CCC(=O)NCc2ccco2)s1	-	-	-	-	-	-
CCOC(=O)CC(=O)CSc1ncnc2c1oc1ccccc12	-	-	-	-	-	-
COc1cccc(C2/C(=C(/O)c3cnn(-c4ccccc4)c3C)C(=O)C(=O)N2CCN(C)C)c1 (configuration not stated)	-	-	-	-	-	-
CC1CCc2nc(N)c(C#N)c(-c3cccnc3)c2C1 (configuration not stated)	-	-	-	-	-	-
CN(C)c1ccc(-c2nnc(-c3ccc(S(=O)(=O)C(F)F)cc3)o2)cc1	-	-	-	-	-	-
CCOc1cc2[nH]c(=O)n(CC3CCC(C(=O)NCCC(C)C)CC3)c(=O)c2cc1OCC (configuration not stated)	-	-	-	-	-	-
O=C1CCCC2=C1C(c1cccs1)n1nc(SCc3ccccc3F)nc1N2 (configuration not stated)	2.2	-	-	-	-	-
Cc1nn2c(N3CCN(c4ccccn4)CC3)cc(C(C)C)nc2c1-c1ccccc1	3.1	-	-	-	-	-
CCCCc1nc(N2CCOCC2)c(C#N)c2c1CCCC2	-	-	-	-	-	-
CCCCN(Cc1cc2cc(OC)ccc2[nH]c1=O)C(=O)c1ccccn1	2.54	-	.	-	-	-
COc1ccc2c(c1)c1ncn(CCN3CCCC3)c(=O)c1n2C	3.7	-	.	-	-	-
COc1ccc2[nH]c3ccccc3c2c1	-	-	-	-	-	-
O=c1n(Cc2ccccc2)c2cc(Cl)cnc2n1Cc1ccccc1	2.8	-	-	-	-	-
Cc1ccc(-n2ncc(C(=O)N3CCc4ccccc4C3)c2NC(=O)c2ccco2)cc1C	-	-	-	-	-	-
SMILES	Fluor 339 460	NADH enzymes	Spn DPM-DC inh	Spn MK inh	Spn PMK inh	A340 absorber
O=C(c1cc2ccccc2oc1=O)N1CCCN(C(=O)c2cc3ccccc3oc2=O)CC1	-	-	-	-	-	-
Cc1ccc2c(c1)-c1cc(C)nn1C(c1sccc1C)N2 (configuration not stated)	2.2	-	-	-	-	-
CC(C)COC(=O)Cn1cnc2ccc(Br)cc2c1=O	-	-	-	-	-	-
COC(=O)CSc1nnc(CNC(=O)c2cccs2)n1-c1cc(OC)ccc1OC	-	-	-	-	-	-
CCOC(=O)CSc1n[nH]c(-c2ccco2)n1	-	-	-	-	-	-
CC(C)Cn1cc(C(=O)NCC2CCCO2)c2c3ccccc3n(C)c2c1=O (configuration not stated)	2.51	-	-	-	-	-
CCOc1ccc(C(=O)Nc2ccc(NC(=O)c3ccco3)c(Cl)c2)cc1Br	3	-	-	-	-	-
CCOc1ccc(OCC)c(NC(=O)c2ccc(CNc3c(N4CCOCC4)c(=O)c3=O)cc2)c1	-	-	-	-	-	-
CCNc1nc(NC(C)C)nc(Nn2cnnc2)n1	-	-	-	-	-	-
Cc1cccc(-c2nc(C#N)c(NC3CCCCC3)o2)c1	2.14	-	-	-	-	-
Nc1nc2n(n1)C(c1ccc(F)cc1)CC(c1ccc(F)cc1)N2 (configuration not stated)	-	-	-	-	-	-
O=C(Cn1c(SCC(=O)NC2CCCC2)nnc1-c1ccncc1)Nc1ccc2c(c1)OCO2	-	-	-	-	-	-
O=C(NC1CCCC1)C1CC(=O)N(C2CCCCCCC2)C1 (configuration not stated)	-	-	-	-	-	-
CC1Cc2ccccc2N1c1ncnc2c1nnn2Cc1ccccc1 (configuration not stated)	2.6	-	-	-	-	-
Cc1cc(N2CCN(C(=O)c3ccco3)CC2)n2nc(C)c(-c3ccc(Cl)cc3)c2n1	3.74	-	.	-	-	-
c1ccc(CC2CCN(c3nc4ccccc4n4nnnc34)CC2)cc1	2.6	-	-	-	-	-
O=C(Nc1ccc2c(c1)C(=O)N(C1CCCCC1)C2=O)C1CCCO1 (configuration not stated)	2.5	-	.	-	-	-
COc1ccc(OC)c(S(=O)(=O)NCCC2=CCCCC2)c1	-	-	-	-	-	-
COC(=O)Cc1c(C)c2ccc(OC(=O)c3ccco3)cc2oc1=O	2.1	-	.	-	-	-
CC(=O)Oc1ccc2cc(-c3nc4ccccc4n3C)c(=O)oc2c1	2.14	-	.	-	-	-
C=CCNc1ncnc2c1[nH]c1ccccc12	2.5	-	-	-	-	-
CCOCCCn1c(=N)c(C(=O)NCc2ccc3c(c2)OCO3)cc2c(=O)n3cccc(C)c3nc21	2.74	-	-	-	-	-
NC1C2CN(c3nc4c(cc3F)c(=O)c(C(=O)O)cn4-c3ccc(F)cc3F)CC12 (configuration not stated)	2.1	-	-	-	-	-
CCn1c(=O)c2cc(C(=O)NCc3cccs3)sc2c2ccccc21	-	-	-	-	-	-
Cc1cc(N2CCCC2)nc(-c2ccccc2O)n1	2.6	-	-	-	-	-
SMILES	Fluor 339 460	NADH enzymes	Spn DPM-DC inh	Spn MK inh	Spn PMK inh	A340 absorber
CCC(=O)Nc1ccc(NC(=O)c2ccccn2)cn1	-	-	-	+	-	-
COC(=O)CN(C#N)c1nc(OC)nc(N(C)C)n1	-	-	-	-	-	-
CCOC(=O)c1ccc(CNC(=O)c2n[nH]c(=O)c3ccccc23)o1	-	-	-	-	-	-
COC(=O)c1c(N)n(-c2ccc(N3CCOCC3)cc2)c2nc3ccccc3nc12	-	-	-	-	-	-
COc1ccc(-c2nnc(-c3ccc(N(C)C)cc3)o2)cc1	2.1	-	.	-	-	-
Cn1c(=O)c2[nH]c(Nc3ccccc3)nc2n(C)c1=O	-	-	-	-	-	-
